Data: PubChem BioAssay AID2315 (National Center for Advancing Translational Sciences (NCATS), 2010)
In all, about 290,000 compounds went through this assay and about 27,000 (9.3%) were called active. This is one part of a sample in which actives are shown more often than they occur. A number with no mark means an inactive call. No stated cut-off is given here; in the data, active means inhibition mostly above about 28% (no sharp cut-off); inactive means mostly below about 43%.

Experiment: A qHTS for Small Molecule Inhibitors of Shiga Toxin; further: 0% is about no effect
Conditions: Vero cells, Shiga toxin protein synthesis inhibition reporter; at 38.7 µM, hits give high values

SMILES	inhibition
CC(C)c1ccc(NC(=S)NNc2ccc(Cl)c(C(=O)O)c2)cc1	52%
CC(C)(C)c1csc(NC2=NS(=O)(=O)c3ccccc32)n1	97.3% (active)
Cc1ccn2c(=O)c(C(=O)NCCC3=CCCCC3)c(O)nc2c1	0.166%
COc1ccc(OC)c(NC(=O)c2cccc(S(=O)(=O)N3CCN(C(C)=O)CC3)c2)c1	1.91%
O=C(N/N=C/c1ccccc1O)C1CCCC1	21.6%
Cc1ccc(NC(=O)Nc2nnc(-c3ccncc3)s2)cc1	-16.3%
N/C(=N\OC(=O)CCc1ccccc1)c1ccc(Cl)cc1	61% (active)
CCOc1ccc(OCC(=O)Nc2c3c(nn2C(C)(C)C)CS(=O)(=O)C3)cc1	-5.61%
Cc1ccc(-n2c(C)cc(C(=O)CN3C(=O)C(=O)N(C4CCCC4)C3=O)c2C)cc1	-11%
Cc1ccc(C2CC2C(=O)NN)cc1 (stereo not drawn)	-15.4%
O=C(Nc1ccccc1N1CCOCC1)c1csc2c1CCCC2	11.3%
O=C(Nc1cccnc1)c1cccc(S(=O)(=O)N2CCCC2)c1	23.2%
COc1ccc(-n2c(=O)[nH]c3cc(C(=O)NCCc4ccc(OC)c(OC)c4)ccc3c2=O)c(OC)c1	3.16%
CCN(CC)CCN1C(=O)C(=O)/C(=C(/O)c2cnn(-c3ccccc3)c2C)C1c1cccs1 (stereo not drawn)	79.5% (active)
O=C(Nc1ccccc1N1CCCCC1)c1ccc2nccnc2c1	-14.9%
CC1CCC2CCCCC2N1C(=O)c1cc([N+](=O)[O-])cc([N+](=O)[O-])c1 (stereo not drawn)	-16.8%
COCCOC(=O)C1=C(C)NC(=O)NC1c1cc2c(cc1Br)OCO2 (stereo not drawn)	13.8%
COc1ccc(C(=O)Nc2ccnn2C2CCN(Cc3ccncc3)CC2)cc1	-4.63%
COc1ccc(-c2csc(NC3OC(=O)c4ccccc43)n2)cc1 (stereo not drawn)	41.6% (active)
Cc1ccc2nc(NC(=O)C3CCN(S(=O)(=O)c4ccc5c(c4)oc(=O)n5C)CC3)sc2c1	-20.5%
Cc1cc(C)nc(NC(=O)/C=C/c2ccc(Cl)cc2)n1	41.9%
O=S1(=O)CCOC[C@H](CC2CCCCC2)N1Cc1ccc(F)cc1	19.8% (active)
CCC(C)NC(=O)CSC1=Nc2ccccc2C2=NC(CCC(=O)NCc3ccco3)C(=O)N12 (stereo not drawn)	-9.08%
COc1ccc(NC(=O)CC2COc3ccccc3O2)c(OC)c1 (stereo not drawn)	25%

SMILES	inhibition
CSc1nnc(C2CCCN(CC(=O)Nc3ccccc3N3CCOCC3)C2)n1C(C)C (stereo not drawn)	-9.97%
Cc1ccc(C(=O)OCC(=O)NC(=O)Cc2ccccc2)c(O)c1	-0.702%
O=C(Nc1cccc(Cl)c1N1CCOCC1)c1ccc2c(c1)OCCO2	121%
c1ccc2sc(NN=C3CCCC3)nc2c1	72.4% (active)
COCCNC(=O)CCCN1C(=O)c2ccccc2Sc2ncccc21	-19.8%
COc1ccc(C2=Nc3cc(C)ccc3OC2)cc1	94% (active)
Cc1cc(-c2n[nH]c(=S)n2-c2ccc(C)c(C)c2)no1	6.5%
COCc1c(C(=O)N/N=C\c2cccnc2)nnn1-c1nonc1N	-0.307%
Cc1ccc(OCC(=O)NCCCNC(=O)c2cccnc2)cc1C	-10.2%
Cc1cc(C(=O)COC(=O)C2CC2)c(C)n1-c1ccc(F)cc1	52.6% (active)
Cc1cc(C)cc(NC(=O)CN2C(=O)c3ccccc3C2=O)c1	-7.16%
Cc1nc2ccccc2c(=O)n1-c1ccc(Cl)cc1Cl	-14.3%
Cc1ccc2c(C)c(C(=O)N(C)Cc3ccncn3)oc2c1C	4.22%
CSc1nc(O)c(Cc2ccccc2)c(=O)[nH]1	13.7%
Cc1ccc2cc3cc(C(=O)N4CCCCCC4)oc3nc2c1	88.9% (active)
Cc1ccc2nc(-c3ccccn3)cc(C(=O)Nc3ccc4c(c3)OCO4)c2c1	-7.35%
COc1c(C(C)C)oc2cc3oc(=O)ccc3cc12	34%
COC(=O)c1ccc(C(NC(=O)OCc2ccccc2)/C(C)=C/[C@@H](C)C(=O)NCc2ccc(OC)c(OC)c2)cc1 (stereo partly drawn)	-13.4%
CCCn1c(C)cc(C(=O)COC(=O)c2c(C)nn(-c3ccccc3)c2C)c1C	37.3% (active)
CCC(C)Sc1nnc(-c2c[nH]c3ccccc23)n1CCOC (stereo not drawn)	11.2%
O=C(Cn1cnc2ccccc21)N/N=C/c1ccco1	15.9%
COc1cccc(CNC(=O)COc2cc(O)c3c(c2)OC(C)(C)CC3=O)c1	7.09%
O=C(Nc1ccc(Sc2ccc(Br)cc2)cc1)c1ccco1	60.3% (active)
Cc1nn(CC(=O)NCC2CCCO2)c(=O)c2cc3ccccc3n12 (stereo not drawn)	1.03%

SMILES	inhibition
O=C(/C=C/Sc1ncn[nH]1)c1ccc(Cl)cc1	32.3% (active)
CNc1nc(-c2ccccc2)cc(-c2ccccc2)n1	1.28%
Cc1ccc(C(=O)Cn2cccn2)cc1	5.48%
CC(C)NS(=O)(=O)c1ccc(NC(=O)c2cccnc2)cc1	-10.5%
COc1ccc(CCNC(=O)C2CCCN(S(=O)(=O)c3ccc(OC)cc3)C2)cc1 (stereo not drawn)	2.44%
COc1ccc(N2CC(C(=O)N[C@@H](C)C(=O)N3CCCCC3)CC2=O)cc1 (stereo partly drawn)	-4.4%
COc1ccccc1N1CCN(C(=O)c2cc(=O)c3cc(C)ccc3o2)CC1	19.1%
O=C(O)Cc1ccc(NC(=O)Nc2cccc3ccccc23)cc1	-1.4%
Cc1ccc(C)c(NC(CC(=O)c2ccccc2)C(=O)OCC(=O)c2cccs2)c1 (stereo not drawn)	-2.14%
CCOC(=O)c1ccc(NC(=O)c2ccc(NC(=O)C3CCCO3)cc2)cc1 (stereo not drawn)	21.1%
CCCc1nc(NCc2ccc3c(c2)OCO3)c2nnn(Cc3ccccc3Cl)c2n1	7.73%
Cn1c(=O)c2c(nc(NCCNC(=O)c3ccco3)n2Cc2ccccc2F)n(C)c1=O	-9.7%
Cc1cccc(N(C(=O)Cc2cccs2)C(C(=O)NCc2ccco2)c2ccncc2)c1 (stereo not drawn)	2.84%
O=C(Nc1ccc2c(c1)OCCO2)C(c1ccc(F)cc1)N1CCCCC1 (stereo not drawn)	5.25%
COc1ccccc1CNC(=O)C1CCN(S(=O)(=O)c2ccc3c(c2)OCCO3)CC1	-11.4%
Cc1cc(Cl)c(S(=O)(=O)NCC2CCCO2)cc1OCC(N)=O (stereo not drawn)	-1.08%
O=C(COc1ccc(S(=O)(=O)Nc2cccc(C(F)(F)F)c2)cc1)N1CCOCC1	-9.6%
CCCCN(CC)C(=O)C1CCCN(S(=O)(=O)c2cccc3nsnc23)C1 (stereo not drawn)	-4.85%
O=C(COc1ccc(Cl)cc1)NCCC1=CCCCC1	19.6%
CC1(c2ccc3ccccc3c2)NC(=O)N(CC(N)=O)C1=O (stereo not drawn)	17.6%
CCCC(=O)Nc1ccc2c(c1)nc(CCNC(=O)c1ccco1)n2C	-1.85%
CCCCc1ccc(NC(=S)NCCCN2CCOCC2)cc1	-8.23%
O=C(Oc1ccccc1C(=S)N1CCCCC1)c1cc([N+](=O)[O-])cc([N+](=O)[O-])c1	13%
COc1cc2c(cc1OC)CN(C(=O)c1cc(S(=O)(=O)N3CCCCC3)ccc1Cl)CC2	2%

SMILES	inhibition
COc1ccc(NC(=O)C2COc3ccccc3O2)cc1 (stereo not drawn)	70.7% (active)
COc1ccccc1-c1nc(C#N)c(N2CCC(C(N)=O)CC2)o1	-15%
O=C(/C=C/c1ccco1)NC(=S)N1CCCCC1	47.5% (active)
CC(C)(CNC(=O)Cc1ccc(Cl)cc1Cl)N1CCOCC1	2.65%
CCOc1ccc(C(C(=O)NC2CCCC2)N(C(=O)c2snc(C(N)=O)c2N)C2CCCC2)cc1 (stereo not drawn)	12.4%
O=C(CCl)Nc1ccc(Sc2ccc(NC(=O)CCl)cc2)cc1	16%
Cc1cccnc1NC(=O)c1cccc(S(=O)(=O)N2CCN(c3ccc(F)cc3)CC2)c1	-9.4%
CCN(CC)CCCNC(=O)Cn1cnc2sc(C)c(S(=O)(=O)N3CCN(c4ncccn4)CC3)c2c1=O	-11.2%
CN(Cc1nc2ccc(F)cc2[nH]1)Cc1nc(CC2CC2)no1	48% (active)
COc1ccc(/C=N/Nc2nc3ccccc3c(=O)[nH]2)cc1	60.8% (active)
CCC(=O)Nc1nc(C)c(C(=O)Nc2cccc(Cl)c2)s1	12.8%
FC(F)(F)c1cccc(N/N=C/c2ccccc2)c1	33.8%
CC(=O)c1c(C)oc2ccc(NS(=O)(=O)c3ccc(C(=O)O)cc3)cc12	18.1%
COc1ccc(N=Nc2ccc(O)c(P(=O)(c3ccccc3)c3ccccc3)c2)cc1	-5.57%
O=C(O)c1ccccc1-c1ccccc1C(=O)NCCc1ccccc1	23.5%
Cc1ccc(C(=O)CCC(=O)N(C)CC(=O)Nc2c(Cl)cccc2Cl)cc1	12.9%
O=C(Nc1ccc(Oc2ccccc2)cc1)c1ccco1	169% (active)
O=C(O)c1ccc(NC(=O)c2cn(-c3ccccc3)nc2-c2ccc(Cl)cc2)cc1	24.5%
CCOc1ccc(N=Cc2c(O)n(-c3cccc(C)n3)c(=O)c3ccccc23)cc1	-15.9%
CC(C)c1ccc(C2C(C(=O)c3ccco3)=C(O)C(=O)N2CC2CCCO2)cc1 (stereo not drawn)	1.66%
COc1ccc(NC(=O)CCCC(=O)c2ccccc2)cc1	6.27%
